# Assay results taken from ChEMBL document CHEMBL3988442, “University of Dundee, Small-Polar-MMV Screening Library” (2021).
# Screen size: about 38,000 compounds; about 1,200 (3.2%) showed an effect of 50% or more. The median lay at about -58%. The list comes from a sample in which strong results are over-represented; it also holds similar structures and randomly drawn compounds.
# System: Plasmodium falciparum
# Test: Calibr Malaria Delayed Death Assay SOP
# Format: functional, organism-based
# Parameters: scale not given: in the data most compounds retested in dose-response had high values
# Details: concentration 4.99e-06 (unit not given; other assays of the set use mol/L)
row,SMILES,Percent Effect [%]
1,COC(=O)c1cccc(C(=O)NCc2ccc3c(c2)CCCN3C)c1,-12.04
2,O=C(O)C1(O)CCN(c2ccc3cccc(Cl)c3n2)CC1,-181.1
3,c1cc(-c2cnccn2)cc(-c2ccn(CCN3CCCCC3)n2)c1,41.47
4,Cc1cnc(NC(=O)c2ccc(-n3ncc(C#N)c3N)cc2)s1,-56.37
5,O=C(NCCCNC(=O)c1ccccc1)Nc1ccc(F)cc1F,-135.1
6,CN(C)C(C)(C)CNC(=O)C(C)(C)c1ccccc1F,51.42
7,COCCN(C)C[C@@H]1CN(C(=O)c2ccc(SC)cc2)C[C@@H]1CO,-5.304
8,COCCN1CCC(CNCc2c[nH]nc2C(C)(C)C)CC1,-136.4
9,Cc1noc(Cl)c1CCC(=O)N1CCN(c2cnccn2)CC1,-135.5
10,O=C1CC(c2ccc(F)cc2)c2cnn(C3CCCC3)c2N1 (configuration not stated),-115.7
11,O=C(Nc1ccccc1OC1CCOC1)c1ccon1 (configuration not stated),-94.04
12,CCN(C)C[C@@H]1CN(S(=O)(=O)c2cccc(Cl)c2)C[C@@H]1CO,74.38
13,Cc1ccc(CN(C)C(=O)c2ccc(NC3CC3)nc2)o1,-155.8
14,CC(C)c1cc(C(=O)NC2CCN(CC(N)=O)CC2)nn1C(C)(C)C,-153
15,COc1ccccc1CC1CCCN(CCN2CCOC2=O)C1 (configuration not stated),47.59
16,COc1cccc(CN(C)Cc2nc(C(C)C)no2)c1,-65.15
17,Cc1[nH]ncc1C(=O)NCC(CO)Cc1ccc(Cl)cc1 (configuration not stated),-37.01
18,CNc1cc(C)nc(-c2cc(NCCO)nc3[nH]ccc23)n1,-113.9
19,Cc1cc(C(O)CCNS(=O)(=O)c2ccc(Cl)s2)c(C)o1 (configuration not stated),-41.19
20,COc1ccccc1CC(=O)N1CC[C@H](O)[C@]2(CCCO2)C1,-156.8
21,CN(CCO)Cc1cc(Cl)ccc1OCC(O)CN1CCCCCC1 (configuration not stated),81.18
22,Cc1nn(C)c(N(C)C)c1CNCC(O)c1ccccc1 (configuration not stated),-52.78
23,CN(C)c1ncccc1CNCc1ccc(N2CCOCC2)cc1,-64.22
24,Cc1cc(CNC(=O)NCC(O)c2cccc(C(F)(F)F)c2)no1 (configuration not stated),-35.43
25,Cc1ccsc1C(O)CNC(=O)Cc1ccc(F)cc1 (configuration not stated),-29.72

row,SMILES,Percent Effect [%]
1,CC(COc1ccccc1)NCc1cn2ccccc2n1 (configuration not stated),-27.04
2,Cc1ccccc1CN1CCC2(CCCN2C(=O)C(C)C)CC1,-62.94
3,COc1cc(CN(CCCN(C)C)Cc2ccccn2)cc2c1OCO2.O=C(O)CC(O)(CC(=O)O)C(=O)O,79.66
4,Cc1nc(CN2CCC3(CCN(Cc4cnn(C)c4)CC3)C2=O)cs1.O=C(O)C(F)(F)F.O=C(O)C(F)(F)F,-122
5,O=C(C[C@@H]1COC[C@H]2CN(Cc3cccnc3)C[C@@H]12)NCC1CC1.O=C(O)C(F)(F)F.O=C(O)C(F)(F)F,-77.98
6,O=C(NCC(c1cccs1)N1CCOCC1)c1ccc(F)cc1Cl (configuration not stated),-47.97
7,CC(C)N(CCCNC(=O)C1CCOCC1)S(C)(=O)=O,-53.5
8,Cc1c(C)n(-c2ccccn2)c2nc3c(c(N)c12)CCCC3,19.64
9,O=C(CNCC1(O)CCCN(Cc2cccc(F)c2F)C1=O)NC1CC1 (configuration not stated),-101.8
10,NC1(C(=O)NCC2CCCN(Cc3cccc4nonc34)C2)CCC1 (configuration not stated),38.45
11,Cc1cc(F)ccc1N1CCC(N2C[C@@H](C)[C@@](C)(O)C2)CC1,37.17
12,Cc1cc(C)nc(NC2CCc3nc(C)nn3C2)n1 (configuration not stated),-11.11
13,O=C(O)CCC(=O)N1CCC(c2noc3cc(F)ccc23)CC1,-92.3
14,CCOC(=O)N1CCN(c2nc(C)ncc2CC)CC1,-56.83
15,CCCn1c(N2CCCC(C)C2)nc2c(C)nn(C)c2c1=O (configuration not stated),-32.41
16,c1ccc(-c2nc3c(c(NCc4n[nH]c5c4CCC5)n2)CCNC3)cc1,89.28
17,O=C(NCCc1cccc(Cl)c1)C1CCOCC1,-133.6
18,OCCN1CCN(CC(O)c2cc(Cl)ccc2Cl)CC1 (configuration not stated),-5.982
19,Cc1cccc(NC(=O)c2ccc(-n3cncn3)nn2)n1,-82.38
20,COc1ccc(Oc2nccc3occc23)cc1CN1CCCC1,59.92
21,COc1cccc(N2C(=O)CC3(CCNCC3)C2=O)c1.Cl,-133.6
22,COc1ncccc1NC(=O)NC(C)c1nncn1C (configuration not stated),-34.42
23,CCn1cc(CNCC(c2ccc(Cl)cc2)n2cccn2)cn1 (configuration not stated),59.81
24,c1cnc(N2CCC3(COCc4cnc(N5CCOCC5)nc43)C2)nc1 (configuration not stated),-59.23
25,Cc1ccccc1CS(=O)(=O)CC(=O)N(C)Cc1cccc(F)c1,-13.79

row,SMILES,Percent Effect [%]
1,CC(C)N1CCCC(C(=O)NCCc2csc(-c3ccncc3)n2)C1 (configuration not stated),-80.76
2,COc1ccc(Cn2c(Cc3c(C)n[nH]c3C)n[nH]c2=O)cc1,-40.64
3,O=C(c1cccc2c1OCCO2)N1CCCC(n2cccn2)C1 (configuration not stated),-57.7
4,O=C(CCS(=O)(=O)c1ccccc1)NCCCn1cccn1,-18.78
5,c1cc(N2CCSCC2)ccc1CNc1cncc2nnnn12,-124.6
6,C=Cc1cccc(CN2C[C@@H](CN(C)CC)[C@@H](CO)C2)c1,87.24
7,CN(C)[C@@H]1CCN(S(=O)(=O)C2CC2)[C@H]1Cc1ccccc1.O=C(O)C(F)(F)F,63.58
8,CN(C)[C@H]1CCCCN(Cc2cnc(NCc3ccccc3)nc2)C1,-25.46
9,Cc1cccc(S(=O)(=O)N2Cc3nccn3CC(CN(C)C)C2)c1 (configuration not stated),1.767
10,O=C(O)C(F)(F)F.O=C(O)C(F)(F)F.c1coc(CN2C[C@@H]3OCCN(CC4CCCO4)[C@@H]3C2)c1 (some centres not stated),-57.01
11,CN(Cc1ncc(-c2ccccc2)o1)CC1CCCN1c1cccnn1 (configuration not stated),-41.68
12,CCc1cccc(N2CCC(NC(=O)c3ccoc3C)CC2)c1,-20.41
13,CNC(=O)C1CCN(Cc2nc(-c3ccc(SC)cc3)oc2C)C1 (configuration not stated),-104
14,CN(CCCc1cc(-c2ccc(F)cc2)n[nH]1)C(=O)CCn1cncn1,-232.6
15,Cc1ccnc(N2CCC(OCCN3CCCCC3)C2)n1 (configuration not stated),-84.22
16,Cc1n[nH]cc1CNC1(c2ccc(F)cc2)CCCC1,82.35
17,CCOCC(=O)NCCc1nc(C2CC2)cc(C(F)(F)F)n1,-127.5
18,COc1ncc(C2(O)CCN(Cc3cccc(F)c3F)CC2)c(OC)n1.Cl,-65.3
19,O=C(O)C(F)(F)F.O=C(O)c1cc(NS(=O)(=O)c2ccc(Cl)s2)ccc1N1CCOCC1,-83.84
20,CN(Cc1ccccc1)CC(C)(C)NC(=O)c1ccon1,-38.2
21,O=C(COCCc1ccccc1)N1CCCC(n2cncn2)C1 (configuration not stated),-37.64
22,CN(Cc1ccccc1)CC1CC2(CO1)CN(Cc1nccs1)C2 (configuration not stated),3.92
23,Cc1noc(C)c1CN1C(=O)[C@H]2CC[C@@H]1CN(Cc1cccc(O)c1)C2,-156.5
24,O=C(C1CCC1)N1CCCC(c2cccc(-n3ccnc3)n2)C1 (configuration not stated),-55.02
25,COc1ccc(N2CCC(N3CCOC(C(F)(F)F)C3)CC2)cc1 (configuration not stated),-105.9

row,SMILES,Percent Effect [%]
1,COc1ccc(CN2C[C@@H](O)[C@](O)(CNC(=O)c3ccccn3)C2)cc1,-63.46
2,Cn1cc(CN2CCCC(CCc3ccccc3C(F)(F)F)C2)cn1 (configuration not stated),87.33
3,COC(=O)c1c(C(F)(F)F)cnc(OC)c1Cl,-7.4
4,CCN1CCC(CNC(=O)NCc2cc(-c3ccc(C)cc3)no2)C1 (configuration not stated),-139.2
5,CCc1nc(CN2CCCN(C(=O)CCCOC)CC2)cs1,-51.29
6,Cc1nc(N)ccc1CC1COc2ccccc2C1 (configuration not stated),39.32
7,COCCCNC(=O)c1c[nH]c2ccc(OC)cc12,-47.08
8,CO[C@H]1CCN(c2nnc(C)s2)C[C@@H]1Cc1ccccc1.O=C(O)C(F)(F)F,-43.17
9,Cc1ccc(CN2CCC3(CCCN(S(C)(=O)=O)C3)C2)o1 (configuration not stated),-70.82
10,CN(C)CCN(C)S(=O)(=O)Cc1ccc(Br)cc1,62.66
11,COc1ccc(CN2CCNC(=O)CC2)cc1SC(F)(F)F,74.78
12,Cc1nc(C2CCNCC2)cc(N(C)Cc2cc3cc(F)ccc3[nH]2)n1,75.18
13,Cc1cccc(OC2CCN(S(=O)(=O)Cc3cccc(F)c3)CC2)n1,-131.9
14,COCCN(Cc1cccs1)c1nc(CCN)nc2ccccc12,61.62
15,Cc1csc(C2CCCCN2C(=O)c2cc(C(C)C)[nH]n2)n1 (configuration not stated),75.22
16,O=S(=O)(c1ccc(-c2cnco2)cc1)N1CCCC(O)(CO)CC1 (configuration not stated),-42.75
17,CN1CCN(CC(NCc2ccc(F)cc2)c2ccccc2)CC1 (configuration not stated),-91.46
18,COC(=O)CCNC(=O)c1cc(-c2ccc(OC)cc2)nn1C,-127.7
19,CC(C)N1C(=O)C2(CCN(C)CC2)c2cc(F)ccc21.Cl,-16.08
20,COc1cc(CNC(C)Cn2cccn2)cc2c1OCO2.Cl (configuration not stated),-35.84
21,Cl.Cl.O=C([C@H]1CCCN1)N1CC2(CCNCC2)c2cc(Cl)ccc21,58.74
22,CC(=O)N(Cc1noc(C2CC2)n1)C1CCN(Cc2cc(C)on2)C1 (configuration not stated),-9.487
